# Insulin prom inh: TRM-6 insulin promoter activity inhibition; hit rate 0.9% among 130,000; TRM-6 cells (human fetal islet line), insulin promoter-eGFP reporter, imaging; reporter expression induced with tamoxifen; inhibition, % at 2 µM;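 active = inhibition above the mean plus 3 SD, with well images judged a real hit on visual review, cut at about 60% in these data, passing the limit was not always enough; inconclusive = inhibition over the cutoff but images rejected on review; inactive = inhibition not above the cutoff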
# Lmaj promast: reduces viability of Leishmania major promastigotes | resazurin fluorescence viability | inhibition, % at 10 µM | hit rate 9% among 200,000 | AID 1063; in the data active = inhibition above about 50%;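 note: promastigotes grown with compound for 44 hours at 28 °C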
# Autophagy HCS: autophagy modulation, high-content screen; MEF GFP-LC3 puncta imaging; test concentration mostly 10 µM; calls only at 10 µM (by protocol); hit rate 0.98% among 190,000;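 active = percentage of spot-positive cells more than 3 SD above its plate mean, without a fluorescence outlier flag or 80% toxicity; inconclusive = no clear call, values can overlap the other calls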;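 note: spot-positive cell cutoff set from DMSO-treated cells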
# HCT116 bCat-KO: beta-catenin-lacking colon tumor cell growth suppression; HCT116 beta-catenin knockout viability, CellTiter-Glo, 60 h; active compounds read low; viability, % at 10 µM; hit rate 1.5% among 140,000; AID 818;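 active = viability at or under a set limit, the compound median less 4 SD, cut at about 6% in these data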;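 note: 0% = Hyamine 1622 control at 20 µM and 100% = untreated cell control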
# Ins promoter up: MIN6 insulin promoter up-regulation. MIN6 insulin promoter-GFP reporter, high-content imaging; active compounds read high. z-score at 5 µM. hit rate 0.3% among 190,000;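 active = z-score above 3 at 5 µM with at least 500 cells counted in the well; inconclusive = wells under 500 cells, flagged as cytotoxic or low count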
# PTEN del growth: PTEN-deleted cell growth suppression. HCT116 PTEN-null viability, CellTiter-Glo, 60 h; active compounds read low. viability, % at 10 µM. hit rate 1.2% among 140,000. AID 827;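 active = viability at or below a set limit, 4 SD under the median of all tested compounds, cut at about 3.7% in these data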;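 note: PTEN knockout HCT116 line with beta catenin targeted HCT116 as companion control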
# The depositor's hits bear a star; i = inactive; ? = inconclusive; nt = no result shown. Sampled rows, rich in hits. Any-hit rate of the full collection: about 9.6%.
SMILES,Insulin prom inh,Lmaj promast,Autophagy HCS,HCT116 bCat-KO,Ins promoter up,PTEN del growth
Cc1sc2ncnc(NCC3CCCO3)c2c1C (centres undefined),-52.8,34.2,i,90.4,-0.4,84.3
CS(=O)(=O)Nc1cccc2cccnc12,nt,80.3*,i,11.2,0.32,11.5
COc1ccc(Cl)cc1NC(=S)N(Cc1ccccc1C)CC1CCC(C(=O)O)CC1 (centres undefined),nt,2.2,i,nt,0.11,nt
CN(C)/N=C/C=C1\CCC/C(=C/c2cccs2)C1=O,nt,nt,nt,nt,0.39,nt
CC(=O)c1c(C)[nH]c(C(=O)CSc2nc3ccc(C)cc3[nH]2)c1C,15.4,91.7*,i,90.3,0.36,82.8
COc1ccc(CN2CCC(CO)(Cc3cccc(C(F)(F)F)c3)CC2)cc1Cn1cccn1,nt,81.1*,i,nt,nt,nt
O=C1N=C(N2CCOCC2)S/C1=C/c1ccc(-c2ccc(F)cc2)o1,nt,-0.5,i,nt,-0.53,nt
Cc1nc2cc(C(F)(F)F)ccc2n1C1CCN(CC(=O)NC(C)(C)C)CC1,0.0,-1.4,i,62.8,-0.8,61.4
C/C(=N/Nc1cc(-c2ccccc2)nc(-c2ccccc2)n1)c1ccc(O)cc1,14.8,89.3*,i,17.5,-0.44,12.8
CCOC(=O)CCc1c(C)n[nH]c1C,-26.7,-15.1,i,nt,-0.64,nt
Cc1cc2ccccc2nc1SCC(=O)Nc1nc(-c2ccccc2)cs1,nt,-3.8,i,56.6,-0.09,53.6
CCNC(=S)N1CC(C)OC(C)C1 (centres undefined),0.0,-1.1,i,100.5,-0.59,104.1
Cn1c(=O)[nH]c(=O)c2c1nc(N1CCOCC1)n2CCSc1nc2ccccc2[nH]1,44.4,-1.4,i,94.1,-0.23,91.1
COc1ccc(S(=O)(=O)NNC(=O)c2sccc2-n2cccc2)cc1,nt,-6.4,i,nt,1.39,nt
COc1ccc(CC(=O)N2CCN=C2SCc2ccc([N+](=O)[O-])cc2)cc1,nt,76.2*,i,nt,-0.33,nt
CCc1ccc2oc(-c3cc(N)ccc3O)nc2c1,3.2,-4.3,i,61.2,0.65,34.4
COc1cc2c(cc1NC(=O)COC(=O)[C@@H](NS(=O)(=O)c1cccc(Cl)c1)C(C)C)oc1ccccc12,-53.1,62.2*,i,59.7,nt,57.9
CCCCNS(=O)(=O)c1ccc(NC(=O)C(Sc2ccccc2)c2ccccc2)cc1 (centres undefined),-11.1,78.6*,i,26.1,-0.21,16.2
CN(C)CC(=O)Nc1ccc(Oc2ccc(Cl)cc2)cc1,-54.5,1.5,i,nt,-0.39,nt
CCC(=O)Nc1cccc(NC(=O)c2cc3ccccc3o2)c1,0.0,10.9,i,89.3,nt,99.9
OCC1CCCN(C2CCN(Cc3nc(Cc4cccc(C(F)(F)F)c4)no3)CC2)C1 (centres undefined),nt,88.8*,i,nt,nt,nt
CCCCNCc1cc(Cl)c(OCCC)c(OCC)c1,nt,90.3*,i,89.2,nt,83.3
OC(COc1ccccc1)CN1CCOCC1 (centres undefined),-42.9,-1.2,i,84.7,0.36,89.7
Cc1cc2nc(CCN(C(=S)NCC(C)C)C3CCCC3)[nH]c2cc1C,4.4,71.5*,i,12.2,nt,18.3
COc1cc(OC)c(C2=NOC(C(=O)NCCc3ccccc3)C2)cc1Cl (centres undefined),23.3,41.3,i,93.6,-0.39,95.4
SMILES,Insulin prom inh,Lmaj promast,Autophagy HCS,HCT116 bCat-KO,Ins promoter up,PTEN del growth
CCc1ccc(-c2cc(C(=O)N3N=C(C(F)F)CC3(O)C(F)F)c3ccccc3n2)cc1 (centres undefined),6.7,71.2*,i,7.1,-0.79,3.5*
CCC(=O)N1CCN(c2ccc(NC(=O)c3ccc([N+](=O)[O-])o3)cc2)CC1,nt,99.8*,i,nt,0.2,nt
O=C(C1CC1)N1CCc2cc(S(=O)(=O)NC3CCN(Cc4ccccc4)CC3)ccc21,43.8,59.3*,i,84.3,-0.15,86.7
O=C(Nc1ccc(S(=O)(=O)Nc2ccc(Cl)cc2)cc1)C1CCCO1 (centres undefined),-80.0,6.9,i,76.4,-0.76,81.9
Cn1c(N)c(C(=O)COc2ccc(Cl)cc2Cl)c(=O)n(C)c1=O,7.1,12.3,i,nt,0.28,nt
O=S(=O)(c1ccc(S(=O)(=O)N2CCCC2)cc1)N1CCCCCC1,nt,0.6,i,95.3,0.04,99.2
CC1CCCN(C(=O)CCc2ccccc2)C1 (centres undefined),29.6,31.1,i,103.2,0.14,101.2
Cc1cc(C(=O)CN2C(=O)NC(C)(CC(C)C)C2=O)c(C)n1-c1ccc2c(c1)OCO2 (centres undefined),nt,-1.5,i,86.1,0.59,85.2
CCOC(=O)C1=C(N)Oc2cc(C)oc(=O)c2C1c1cccnc1 (centres undefined),nt,14.1,i,105.1,0.28,104.2
O=C(c1ccc(CN2CCOCC2)cc1)N1CCC(Cc2ccccc2)CC1,nt,87.4*,i,101.1,-1.06,96.5
